In PubChem BioAssay:
Where “and” joins values, the source holds several entries; their conditions need not be identical. Equal values may be shown once. Records with an inconclusive call do not appear. Calls of active or inactive are those of the source.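 Rule for the calls, unless noted: active = normalized viability below 100% at a tested concentration; inactive = the rest.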

Key:
[1] = growth inhibition of DIPG glioma cells, dose response, cell-based, SU-DIPG-XVII, MIPE5.0, CellTiter-Glo, qHTS (AID 1347060; cut-off not given, nearly all actives have AC50 up to about 26 µM;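 for AC50: cells exposed to compound for 48 hours before viability readout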); conditions: SU-DIPG-XVII viability, CellTiter-Glo ATP luminescence
[2] = growth inhibition of DIPG glioma cells, dose response, cell-based, SU-DIPG-XIII, MIPE4.0, CellTiter-Glo, qHTS (AID 1347061; cut-off not given, nearly all actives have AC50 up to about 37 µM;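 note: cells exposed to compound for 48 hours before readout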); conditions: SU-DIPG-XIII viability, CellTiter-Glo ATP luminescence
[3] = growth inhibition of DIPG glioma cells, dose response, cell-based, JHH-DIPG-1, MIPE4.0, CellTiter-Glo, qHTS (AID 1347062; cut-off not given, nearly all actives have AC50 up to about 27 µM;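 for AC50: cells exposed to compound for two days before readout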); conditions: JHH-DIPG-1 viability, CellTiter-Glo ATP luminescence
[4] = growth inhibition of DIPG glioma cells, dose response, cell-based, SU-DIPG-IV, MIPE4.0, CellTiter-Glo, qHTS (AID 1347063; cut-off not given, nearly all actives have AC50 up to about 30 µM;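 note: compound exposure lasted 48 hours before the viability readout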); conditions: SU-DIPG-IV viability, CellTiter-Glo ATP luminescence
[5] = growth inhibition of DIPG glioma cells, dose response, cell-based, SU-DIPG-XIII, MIPE5.0, CellTiter-Glo, qHTS (AID 1347064; cut-off not given, nearly all actives have AC50 up to about 23 µM;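 for AC50: cells exposed to compound for 48 hours before the viability read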); conditions: SU-DIPG-XIII viability, CellTiter-Glo ATP luminescence
[6] = viability loss in pontine glioma line – cell-based, SU-DIPG-XXV, MIPE5.0, CellTiter-Glo, qHTS, dose response (AID 1347065; cut-off not given, nearly all actives have AC50 up to about 26 µM;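 note: cells exposed to compound for 48 hours before ATP readout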); conditions: CellTiter-Glo ATP luminescence
[7] = JHH-DIPG-1 glioma cell viability, MIPE5.0 library, CellTiter-Glo luminescence, qHTS (AID 1347067; cut-off not given, nearly all actives have AC50 up to about 26 µM;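 note: cells exposed to compound for 48 hours before readout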); conditions: JHH-DIPG-1 glioma viability, CellTiter-Glo ATP luminescence
[8] = sensitizers of A549 cells to miR-34 induction, primary screen, imaging, A549 dox-inducible miR-34, nuclei and caspase counts (AID 1347080;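 active = compounds whose cell count with miR-34 switched on is under 0.7 times the count with it off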); conditions: A549 miR-34 inducible, Hoechst nuclei count, 48 h
[9] = survival rescue of mitochondrial mutant cells in low glucose, primary screen, MELAS cybrids, Rieske KO mouse fibroblasts, CellTiter-Glo (AID 1508586;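 active = mean z-score across replicates of 1.96 or higher in either the MELAS or the Rieske mutant cell line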;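 note: z relative to plate mean and SD of compound and empty wells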)
[10] = ovarian cancer cell viability with rucaparib, profiling panel, oncology-focused library, rucaparib conditional (AID 1508598); conditions: patient-derived ovarian cancer cells, CellTiter-Glo viability, 144 h, stronger effect = lower value
[11] = SU-DIPG-VI glioma cell viability, MIPE4.0 library, CellTiter-Glo luminescence, qHTS (AID 1347066; cut-off not given, nearly all actives have AC50 up to about 30 µM;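 note: cells exposed to compound for 48 hours before readout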); conditions: CellTiter-Glo ATP luminescence
[12] = SU-DIPG-XXV glioma cell viability, MIPE5.0 library, qHTS (AID 1347068; cut-off not given, nearly all actives have IC50 up to about 30 µM)
[13] = modifiers of HSF1 nuclear foci, imaging, Selleck Cancer Library (AID 1347162; in the data active = plate-normalised HSF1 focus index below about 0.46); conditions: human cells, at 10 µM; SSMD: measured here: HSF1 foci SSMD mean; cell count: measured here: cell number; plate-normalised HSF1 focus index: stronger effect = lower value
[14] = stronger effect = lower value, cell number ratio, induced over uninduced
[15] = measured here: relative caspase fold change +Dox/-Dox
[16] = measured here: total cells with miR-34 induction, stronger effect = lower value
[17] = measured here: total cells without miR-34 induction
[18] = MELAS cybrid survival, CellTiter-Glo 48 h, stronger effect = higher value
[19] = Rieske KO mouse fibroblast survival, CellTiter-Glo 72 h

Cn1cc(CNCC2CCN(c3ncc(C(=O)NO)cn3)CC2)c2ccccc21
984: cell count [8, 16]
active: AC50 [1] 417 nM | AC50 [2] 2.64 µM | AC50 [3] 332 nM | AC50 [4] 418 nM | AC50 [5] 209 nM | AC50 [6] 132 nM | AC50 [7] 0.209 µM | viability ([10]; at 0.000305 µM, OCI-P5x cells, with rucaparib 20 µM, 100% = cells with rucaparib alone) 95.4% | viability ([10]; at 0.000305 µM, OCI-P5x cells, without rucaparib) 92.2% | viability ([10]; at 0.00122 µM, OCI-P5x cells, without rucaparib) 95.8% | viability ([10]; at 0.00488 µM, OCI-P5x cells, with rucaparib 20 µM, 100% = cells with rucaparib alone) 76.6% | viability ([10]; at 0.00488 µM, OCI-P5x cells, without rucaparib) 85.4% | viability ([10]; at 0.0195 µM, OCI-C5x cells, with rucaparib 10 µM, 100% = cells with rucaparib alone) 96.2% | viability ([10]; at 0.0195 µM, OCI-C5x cells, without rucaparib) 99.7% | viability ([10]; at 0.0195 µM, OCI-P5x cells, with rucaparib 20 µM, 100% = cells with rucaparib alone) 32.6% | viability ([10]; at 0.0195 µM, OCI-P5x cells, without rucaparib) 51.7% | viability ([10]; at 0.0781 µM, OCI-C5x cells, with rucaparib 10 µM, 100% = cells with rucaparib alone) 7.04% | viability ([10]; at 0.0781 µM, OCI-C5x cells, without rucaparib) 7.55% | viability ([10]; at 0.0781 µM, OCI-P5x cells, with rucaparib 20 µM, 100% = cells with rucaparib alone) 3.73% | viability ([10]; at 0.0781 µM, OCI-P5x cells, without rucaparib) 9.01% | viability ([10]; at 0.313 µM, OCI-C5x cells, with rucaparib 10 µM, 100% = cells with rucaparib alone) 5.05% | viability ([10]; at 0.313 µM, OCI-C5x cells, without rucaparib) 5.83% | viability ([10]; at 0.313 µM, OCI-P5x cells, with rucaparib 20 µM, 100% = cells with rucaparib alone) 1.63% | viability ([10]; at 0.313 µM, OCI-P5x cells, without rucaparib) 1.83% | viability ([10]; at 1.25 µM, OCI-C5x cells, with rucaparib 10 µM, 100% = cells with rucaparib alone) 3.87% | viability ([10]; at 1.25 µM, OCI-C5x cells, without rucaparib) 5.39% | viability ([10]; at 1.25 µM, OCI-P5x cells, with rucaparib 20 µM, 100% = cells with rucaparib alone) 1.03% | viability ([10]; at 1.25 µM, OCI-P5x cells, without rucaparib) 0.724% | viability ([10]; at 5 µM, OCI-C5x cells, with rucaparib 10 µM, 100% = cells with rucaparib alone) 4.54% | viability ([10]; at 5 µM, OCI-C5x cells, without rucaparib) 5.34% | viability ([10]; at 5 µM, OCI-P5x cells, with rucaparib 20 µM, 100% = cells with rucaparib alone) 1.24% | viability ([10]; at 5 µM, OCI-P5x cells, without rucaparib) 1.13%
0.734: fold change [8, 15]
inactive: fold change [8, 14] 0.846 | z-score [9, 18] -0.103 | viability ([10]; at 0.000305 µM, OCI-C5x cells, with rucaparib 10 µM, 100% = cells with rucaparib alone) 126% | viability ([10]; at 0.000305 µM, OCI-C5x cells, without rucaparib) 118% | viability ([10]; at 0.00122 µM, OCI-C5x cells, with rucaparib 10 µM, 100% = cells with rucaparib alone) 125% | viability ([10]; at 0.00122 µM, OCI-C5x cells, without rucaparib) 133% | viability ([10]; at 0.00122 µM, OCI-P5x cells, with rucaparib 20 µM, 100% = cells with rucaparib alone) 104% | viability ([10]; at 0.00488 µM, OCI-C5x cells, with rucaparib 10 µM, 100% = cells with rucaparib alone) 116% | viability ([10]; at 0.00488 µM, OCI-C5x cells, without rucaparib) 138%
1160: cell count [8, 17]
-2.7: z-score [9, 19]

CC(=O)N[C@H]1[C@H](O[C@@H]2c3ccc(c(Cl)c3)Oc3cc4cc(c3O[C@@H]3O[C@H](CO)[C@@H](O)[C@H](O)[C@H]3NC(=O)CCCCCCCC(C)C)Oc3ccc(cc3Cl)C[C@H]3NC(=O)[C@H](N)c5ccc(O)c(c5)Oc5cc(O)cc(c5)[C@H](NC3=O)C(=O)N[C@H]4C(=O)N[C@H]3C(=O)N[C@@H]2C(=O)N[C@@H](C(=O)O)c2cc(O)cc(O[C@H]4O[C@H](CO)[C@@H](O)[C@H](O)[C@@H]4O)c2-c2cc3ccc2O)O[C@H](CO)[C@@H](O)[C@@H]1O
inactive: outcome [1] | outcome [2] | outcome [3] | outcome [4] | outcome [6] | outcome [11] | outcome [7] | outcome [12]

O=C(O)c1ccc(Nc2ncc3c(n2)-c2ccc(Cl)cc2C(c2c(F)cccc2F)=NC3)cc1
0.787: fold change [8, 15]
2190: cell count [8, 17]
inactive: outcome [2] | outcome [3] | outcome [4] | outcome [11] | fold change [8, 14] 0.96 | z-score [9, 18] -0.524
2100: cell count [8, 16]
0.65: z-score [9, 19]
active: AC50 [1] 4170 nM | AC50 [6] 372 nM | AC50 [7] 16.6 µM

CC[C@H](/C=C/[C@@H](C)[C@H]1CC[C@H]2[C@@H]3CC=C4C[C@@H](O)CC[C@]4(C)[C@H]3CC[C@]12C)C(C)C
inactive: outcome [1] | outcome [2] | outcome [3] | outcome [4] | outcome [6] | outcome [11] | outcome [7] | outcome [12]

CC(C)Nc1cc(C(F)(F)F)cc2nc(NC(=O)c3cccnc3)nn12
inactive: outcome [1] | outcome [2] | outcome [3] | outcome [4] | outcome [6] | outcome [11] | outcome [7] | outcome [12]

NC(=O)c1cccc(-c2cccc(OC(=O)NC3CCCCC3)c2)c1
4040 and 9560: cell count [8, 17]
inactive: outcome [1] | outcome [2] | outcome [3] | outcome [4] | outcome [6] | outcome [11] | outcome [7] | outcome [12] | fold change [8, 14] 1.39 and 0.902 | z-score [9, 18] -0.288
1.45 and 0.843: fold change [8, 15]
-0.11: z-score [9, 19]
5620 and 8620: cell count [8, 16]

O=C(CN1C(=O)C2(CCCC2)NC[C@H]1c1cc(F)cc(F)c1)Nc1ccc2c(c1)C[C@@]1(C2)C(=O)Nc2ncccc21
inactive: outcome [1] | outcome [2] | outcome [3] | outcome [4] | outcome [6] | outcome [11] | outcome [7] | outcome [12]

Cc1cc2c(cc1C1(c3ccc(C(=O)O)cn3)CC1)C(C)(C)CCC2(C)C
7020: cell count [13]
2.63: SSMD [13]
inactive: outcome [1] | outcome [2] | outcome [3] | outcome [4] | outcome [5] | outcome [12] | plate-normalised HSF1 focus index [13] 1.16
